{
  "source": "paper PMC4336329",
  "about": "(PLoS ONE, 2015)",
  "note": "Hit rate of the full screen: of about 310,000 compounds, about 14,000 (4.5%) showed an effect of 50% or more. Effects have a minus sign here. What follows is part of a selection rich in strong results, with near analogues and random picks from the rest.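 Further: peak tail current of the secondary pulse compared with the same well before compound.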",
  "data": [
    {"molecular_target": "human ether-à-go-go-related gene (hERG) potassium channel (human, UniProt Q12809)", "sequence (Q12809 whole entry, looked up)": "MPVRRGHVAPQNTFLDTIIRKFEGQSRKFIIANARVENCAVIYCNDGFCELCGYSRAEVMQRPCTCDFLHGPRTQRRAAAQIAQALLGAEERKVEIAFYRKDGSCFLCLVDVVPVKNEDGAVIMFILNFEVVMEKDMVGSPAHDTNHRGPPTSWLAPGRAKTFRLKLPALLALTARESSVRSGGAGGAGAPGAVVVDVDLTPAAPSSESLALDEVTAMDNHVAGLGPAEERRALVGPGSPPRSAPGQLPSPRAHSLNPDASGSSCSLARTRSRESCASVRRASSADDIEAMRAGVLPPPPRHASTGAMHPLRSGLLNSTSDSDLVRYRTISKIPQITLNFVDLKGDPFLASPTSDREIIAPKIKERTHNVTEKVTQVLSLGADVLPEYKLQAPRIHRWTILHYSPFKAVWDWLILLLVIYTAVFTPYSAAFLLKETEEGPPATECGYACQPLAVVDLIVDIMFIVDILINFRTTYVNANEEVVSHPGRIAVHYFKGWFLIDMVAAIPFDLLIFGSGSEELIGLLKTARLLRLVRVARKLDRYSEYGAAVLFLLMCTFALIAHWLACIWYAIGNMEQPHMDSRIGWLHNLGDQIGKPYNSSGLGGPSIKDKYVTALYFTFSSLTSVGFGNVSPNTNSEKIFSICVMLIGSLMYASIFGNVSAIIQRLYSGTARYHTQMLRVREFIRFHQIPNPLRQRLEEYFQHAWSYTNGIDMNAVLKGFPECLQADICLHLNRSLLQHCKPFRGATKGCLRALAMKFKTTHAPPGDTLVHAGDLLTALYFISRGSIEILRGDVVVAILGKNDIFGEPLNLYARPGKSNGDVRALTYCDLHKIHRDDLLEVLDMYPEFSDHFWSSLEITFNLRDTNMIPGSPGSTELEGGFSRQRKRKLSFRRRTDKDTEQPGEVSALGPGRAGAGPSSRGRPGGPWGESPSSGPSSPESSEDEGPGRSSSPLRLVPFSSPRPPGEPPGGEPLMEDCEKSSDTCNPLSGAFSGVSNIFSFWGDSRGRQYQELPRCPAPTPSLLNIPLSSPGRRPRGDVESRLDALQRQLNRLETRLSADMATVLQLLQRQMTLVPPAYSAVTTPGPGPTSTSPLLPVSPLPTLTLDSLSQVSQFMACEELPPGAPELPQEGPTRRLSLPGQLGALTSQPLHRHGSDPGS", "experiment": "primary screen, population patch clamp on CHO cells stably expressing hERG; higher = less effect of the substance", "units": {"hERG current change (%, negative = inhibition) at 10uM": "%"}, "values": [
      {"smiles": "CC(C)NS(=O)(=O)c1cc(F)ccc1CN1C(=O)c2cccnc2C1=O", "hERG current change (%, negative = inhibition) at 10uM": 10.5},
      {"smiles": "N=C1C(c2nc3ccccc3[nH]2)=C(O)CN1NC(=O)c1c[nH]c2ccccc12", "hERG current change (%, negative = inhibition) at 10uM": 17},
      {"smiles": "O=C(Cc1n[nH]c(=O)c2ccccc12)Nc1cccc(S(=O)(=O)N2CCCC2)c1", "hERG current change (%, negative = inhibition) at 10uM": -5.36},
      {"smiles": "Cc1oc(-c2ccc3ccccc3c2)nc1CN(C)C(C)c1ccncn1", "note": "(stereo not shown)", "hERG current change (%, negative = inhibition) at 10uM": -49.8},
      {"smiles": "CCn1cc(CN2CCC(n3nccc3NC(=O)c3ccccc3C)CC2)cn1", "hERG current change (%, negative = inhibition) at 10uM": -58.2},
      {"smiles": "O=c1oc2cc(Br)ccc2n1Cc1ccccc1", "hERG current change (%, negative = inhibition) at 10uM": 18.6},
      {"smiles": "Cc1cc(C)nc(Nc2ccc(N3CCOCC3)cc2)n1", "hERG current change (%, negative = inhibition) at 10uM": -5.99},
      {"smiles": "CCOC(=O)N1CCN(C(=O)/C(=C/c2ccc(Cl)cc2)NC(=O)c2ccccc2)CC1", "hERG current change (%, negative = inhibition) at 10uM": -74.7},
      {"smiles": "CN(C)c1ccc(C2(O)C(=O)c3ccccc3C2=O)cc1", "hERG current change (%, negative = inhibition) at 10uM": 23.4},
      {"smiles": "Cc1ccc2nc3c(cc(C(=O)NC4CCS(=O)(=O)C4)n3Cc3ccccc3)c(=O)n2c1", "note": "(stereo not shown)", "hERG current change (%, negative = inhibition) at 10uM": 19.6},
      {"smiles": "Cc1cc(C)n(-c2cc(N3CCN(C(=O)c4ccccc4C)CC3)ccc2[N+](=O)[O-])n1", "hERG current change (%, negative = inhibition) at 10uM": -52.7},
      {"smiles": "CC(=NCCC1=CCCCC1)c1c(O)n(-c2ccccc2)c(=O)[nH]c1=O", "hERG current change (%, negative = inhibition) at 10uM": 4.58},
      {"smiles": "CCOC(=O)Cn1c(CN2CCOCC2)nc2c1c(=O)[nH]c(=O)n2C", "hERG current change (%, negative = inhibition) at 10uM": 7.2},
      {"smiles": "CCN(CC)CCCN(Cc1cc2cc(OC)c(OC)cc2[nH]c1=O)C(=O)Nc1ccccc1", "hERG current change (%, negative = inhibition) at 10uM": -13.8},
      {"smiles": "O=C(COc1ccc(Br)cc1)N(Cc1ccco1)C1CCS(=O)(=O)C1", "note": "(stereo not shown)", "hERG current change (%, negative = inhibition) at 10uM": -50.6},
      {"smiles": "Cc1sc2ncnc(N/N=C/c3ccc(O)cc3)c2c1C", "hERG current change (%, negative = inhibition) at 10uM": 2.28},
      {"smiles": "Cc1ccc(S(=O)(=O)Nc2ccc(-c3nnc(SCC#N)n3C)cc2)cc1", "hERG current change (%, negative = inhibition) at 10uM": -11.3},
      {"smiles": "COc1ccc(-c2nc3cnccn3c2NCc2ccccc2)cc1SC1CCCCC1.O=C(O)C(F)(F)F", "hERG current change (%, negative = inhibition) at 10uM": 2.68},
      {"smiles": "CC(C)CNc1nnnc2c1sc1nc(N3CCOCC3)c3c(c12)CC(C)(C)SC3", "hERG current change (%, negative = inhibition) at 10uM": -20.8},
      {"smiles": "O=C(CCC1CCCCC1)NNC(=O)NC12CC3CC(CC(C3)C1)C2", "hERG current change (%, negative = inhibition) at 10uM": 13.2},
      {"smiles": "O=C(NC1CCCN(Cc2ccc(Cl)cc2)C1)c1cccc(N2CCCC2=O)c1", "note": "(stereo not shown)", "hERG current change (%, negative = inhibition) at 10uM": -14.8},
      {"smiles": "Cc1cc(C(=O)OCC(=O)Nc2ccc(F)cc2)c(C)n1C1CC1", "hERG current change (%, negative = inhibition) at 10uM": 5.51},
      {"smiles": "CN(C)c1ccc(/C=N/NC(=O)c2ccc(-n3cnnn3)cc2)cc1", "hERG current change (%, negative = inhibition) at 10uM": 10.8},
      {"smiles": "Cc1ccc(C)c(N2CCN(C(=O)c3ccc4nc(-c5ccco5)c(-c5ccco5)nc4c3)CC2)c1", "hERG current change (%, negative = inhibition) at 10uM": 21.1},
      {"smiles": "O=C(Nc1cccc(C(F)(F)F)c1)c1cccnc1N1CCN(CCO)CC1", "hERG current change (%, negative = inhibition) at 10uM": -63.8},
      {"smiles": "CSc1ccc(CNC2CC2)cc1.Cl", "hERG current change (%, negative = inhibition) at 10uM": -7.3},
      {"smiles": "O=C(NCc1cccc(C(F)(F)F)c1)C1CCCN(c2cnccn2)C1", "note": "(stereo not shown)", "hERG current change (%, negative = inhibition) at 10uM": -61},
      {"smiles": "O=C(Nc1cccc(S(=O)(=O)Nc2ccc(Cl)cc2)c1)c1ccc(Cl)nc1", "hERG current change (%, negative = inhibition) at 10uM": 19.8},
      {"smiles": "Cc1cc(=O)oc2cc(NC(=O)C3CC(=O)N(Cc4ccccc4)C3)ccc12", "note": "(stereo not shown)", "hERG current change (%, negative = inhibition) at 10uM": 5.29},
      {"smiles": "COc1ccc(-n2c3c(cc(C(=O)NNc4ccccc4C)c2=O)C(=O)CC(C)(C)C3)cc1", "hERG current change (%, negative = inhibition) at 10uM": 17.7},
      {"smiles": "CCOC(=O)Nc1ccc(S(=O)(=O)Nc2cc(C)on2)cc1", "hERG current change (%, negative = inhibition) at 10uM": 6.84},
      {"smiles": "Clc1ccc(OCCCN2CCCCC2)c(Br)c1.O=C(O)C(=O)O", "hERG current change (%, negative = inhibition) at 10uM": -70.7},
      {"smiles": "COc1cc(NC(=O)[C@@H](NC(=O)c2ccco2)C(C)C)c(OC)cc1NC(=O)c1ccccc1", "hERG current change (%, negative = inhibition) at 10uM": -36},
      {"smiles": "Cc1cc(NCCCn2ccnc2)n2nc(-c3ccc(F)cc3)cc2n1", "hERG current change (%, negative = inhibition) at 10uM": -14},
      {"smiles": "O=C(c1cc(S(=O)(=O)N2CCOCC2)ccc1Cl)N1CCC(Cc2ccccc2)CC1", "hERG current change (%, negative = inhibition) at 10uM": -15.9},
      {"smiles": "CC(C)N(C(=O)Cn1cnc2cc([N+](=O)[O-])ccc2c1=O)C(C)C", "hERG current change (%, negative = inhibition) at 10uM": 7.76},
      {"smiles": "CCOc1ccc(NC(=S)N(CCc2ccncc2)C(C)C)cc1", "hERG current change (%, negative = inhibition) at 10uM": -50.6},
      {"smiles": "CN(C)CCCOc1ccc(C(C)(C)c2ccccc2)cc1.O=C(O)C(=O)O", "hERG current change (%, negative = inhibition) at 10uM": -16.5},
      {"smiles": "CCN(CC)S(=O)(=O)c1ccc(OC)c(NC(=O)c2ccc(OC)c([N+](=O)[O-])c2)c1", "hERG current change (%, negative = inhibition) at 10uM": -24.4},
      {"smiles": "O=C(c1cc2sccc2n1Cc1ccccc1)N1CCc2ccccc21", "hERG current change (%, negative = inhibition) at 10uM": -2.82},
      {"smiles": "CC(NC(=O)c1ccccc1OC(F)F)c1ccc(-n2ccnc2)cc1", "note": "(stereo not shown)", "hERG current change (%, negative = inhibition) at 10uM": -55},
      {"smiles": "CCCCN(C)CCNC(=O)CCn1nc(-c2ccc(C)cc2)ccc1=O", "hERG current change (%, negative = inhibition) at 10uM": -83.4},
      {"smiles": "CCCCN(C)CCC(=O)Nc1ccc(OC)cc1OC", "hERG current change (%, negative = inhibition) at 10uM": 5.11}
    ]}
  ]
}
